High-throughput results deposited in PubChem BioAssay by National Center for Advancing Translational Sciences (NCATS).
Only some compounds are listed: those with a hit (about 19% of all), similar ones and a draw of the others.
TDP1 cell noCPT: qHTS for Inhibitors of human tyrosyl-DNA phosphodiesterase 1 (TDP1): qHTS in cells in absence of CPT. DT40 Tdp1-/- hTDP1 cells, no CPT, ATP luminescence, 48 h. Potency, µM (series often up to 46.2 µM), for the others: at the top dose activity change, negative = growth inhibition, usual class: inhibitors. actives 15% (n = 420,000). AID 686978, 2013; note: potency is the fitted concentration of half-maximal effect; nearly all actives have a fitted effect of over 55% in size
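Compound effects on proliferation are scored in DT40 Tdp1-/-;hTDP1 cells in the absence of CPT. ATP levels (CellTiter-Glo luminescence) are recorded after a ≥48 hr, 37 °C incubation.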
IL-1B inflam inh: inflammasome signaling inhibition, IL-1 beta readout; THP-1 LPS/ATP IL-1B secretion, AlphaLISA, 16 h; stronger effect = lower value; activity change, % at 57.5 µM; actives 4.7% (n = 360,000); in the data active = activity change below about -50%; inconclusive = mostly about -30% to -49%
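THP-1 cells pretreated 1 hr with compounds (up to 57.5 uM final), then stimulated with LPS (250 ng/mL final) plus ATP (1.25 mM final); secreted IL-1B measured by AlphaLISA after 16 hr, decreased signal indicating inhibition.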
DT40 TDP1 CPT: DT40-hTDP1 cell growth loss with CPT. chicken DT40 Tdp1-/-;hTDP1 cells + 20 nM CPT, ATP luminescence, 48 h. Potency, µM (titrated, usually from 46.2 µM), for the others: at the highest dose activity change, negative = growth inhibition, hits mostly inhibitors. actives 12% (n = 420,000). AID 686979; note: potency is the fitted concentration of half-maximal effect; nearly all actives have a fitted effect of over 55% in size
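Chicken DT40 Tdp1-/- cells complemented with human TDP1, 400 cells/well, exposed to compounds plus 20 nM camptothecin for at least 48 h at 37 C; viability read as ATP content by CellTiter-Glo luminescence.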
HT1080 IDH1KD tx: kills HT-1080 cells with IDH1 knockdown; HT-1080 IDH1 knockdown viability, ATP luminescence, 48 h; Potency, µM (highest dose often 46.1 µM), for inactives: at the highest dose activity, negative = toxicity, actives largely listed as cytotoxic; actives 2% (n = 360,000); AID 686971;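 note: potency is the fitted concentration of half-maximal effect; 0% = DMSO wells and -100% = cell-free medium wells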
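IDH1KD HT-1080 cells, 750/well, RPMI + 5% FBS; compound pinned after 2 h settling; 48 h, 37 °C; CellTiter-Glo luminescence; % activity normalised to DMSO and no-cell wells; curves fitted, classed by r2 and efficacy.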
HT1080NT lethal: kills 2HG-producing HT-1080-NT fibrosarcoma cells. actives 1.6% (n = 360,000). HT-1080-NT fibrosarcoma viability, CellTiter-Glo ATP luminescence, 48 h. AID 686970. Potency, µM (doses to about 46.1 µM), for the others: top-dose activity, negative = less viability, actives largely listed as cytotoxic;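 note: NT is the 2HG producing partner of a matched IDH1 knockdown line; potency is the fitted concentration of half-maximal effect; 0% = DMSO-treated cells and -100% = media-only wells without cells; nearly all actives have a fitted effect of over 55% in size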
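Read-out is CellTiter-Glo luminescence after 10 minutes at room temperature, following 48 hours' compound treatment of HT-1080-NT cells (750 cells/well, RPMI, 5% FBS, 37 degrees C).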
Active calls of the source: *; ? = inconclusive; . = not tested or not shown; [ ] = another dose, or the depositor's remark. Unless noted, calls come from the whole dose curve; as a rule, active = well fitted curve in the direction sought with a large enough effect; inconclusive = small, poorly fitted or top-dose-only effect, or another doubt; inactive = no such curve, though single readings can be large; an effect the other way counts as inactive or inconclusive. Unless noted, % is set by controls: 0 for no effect and ±100 for the full control effect.

SMILES	TDP1 cell noCPT	IL-1B inflam inh	DT40 TDP1 CPT	HT1080 IDH1KD tx	HT1080NT lethal
O=C(COC(=O)c1cc[n+]([O-])cc1)NCc1ccccc1Cl	-14.1%	-15.9	0.1%	-2.5%	13.5%
CCCCNC(=S)NNC(=O)CCn1nc(C)c(Br)c1C	5.62µM*	6.8	6.31µM*	1.12µM*	0.891µM*
CN1N=C(/C=C/c2ccccc2)CCC1=O	-27.1%	0.0	0.9%	-4.4%	-24.9%
Cc1cccc(N2CCN(C(=O)c3ccc4nc(N5CCC(C)CC5)sc4c3)CC2)c1C	16.4µM*	.	20.6µM*	.	.
N#CCn1cnc2c(oc3ccccc32)c1=O	-13.2%	-1.8	21.5%	0.2%	2.0%
O=C(Nc1ccc(C(=O)O)cc1)Nc1cccc([N+](=O)[O-])c1	-17.8%	24.1	-8.4%	29.2%	19.6%
COCCCNCCC(CCC(C)C)c1ccc2c(c1)OCO2 (stereo not drawn)	20.6µM*	-70.5*	?	14.6µM*	20.6µM*
COC(=O)c1ccc(CNC(=O)COC(=O)COc2ccc(OC)cc2)cc1	5.0%	0.0	-1.6%	8.1%	8.8%
COc1ccccc1NC(=S)N1CCn2cccc2C1c1cccnc1 (stereo not drawn)	-14.4%	0.0	4.8%	12.2%	1.9%
Cc1cc(F)ccc1NC(=O)C1CCCN(c2nnc(-n3c(C)ccc3C)s2)C1 (stereo not drawn)	16.4µM*	.	20.6µM*	.	.
CCc1ccc2nc(N(CCCN(C)C)C(=O)c3ccc(S(=O)(=O)N4CCCc5ccccc54)cc3)sc2c1	?	-97.6*	?	?	?
COc1ccc(NC(=O)c2nnn(Cc3nc(-c4cc(OC)c(OC)c(OC)c4)oc3C)c2C)cc1	8.2%	.	11.5%	.	.
CCCOC(=O)c1c(NC(=O)CCCn2nc([N+](=O)[O-])cc2C)sc(C(=O)OC)c1C	?	25.2	-28.8%	14.6%	16.5%
COc1ccc(NC(=O)CSCC(=O)N(C)Cc2c(F)cccc2Cl)cc1	?	7.3	?	0.1%	-1.0%
CCCS(=O)(=O)NC(=O)C1(C)CCN(C(=O)c2ccc3ccccc3n2)C1 (stereo not drawn)	-12.6%	19.9	-0.8%	0.0%	27.0%
COC(=O)c1sc2ccccc2c1NC(=O)c1ccc(S(=O)(=O)N2CC(C)CC(C)C2)cc1 (stereo not drawn)	18.4µM*	12.6	20.6µM*	-5.9%	5.0%
CCN(CC)S(=O)(=O)c1ccc(C(=O)/C=C/c2ccc(-c3ccc([N+](=O)[O-])cc3)o2)cc1	6.51µM*	0.0	?	14.3%	12.1%
Cc1ccc(NC(=O)c2ccc(Cl)c(S(=O)(=O)N3CCc4ccccc43)c2)nc1	25.9µM*	-15.6	?	-10.0%	?
Cc1c(NC(=O)OC(C)C)sc(=S)n1C	-8.2%	-2.8	-2.4%	4.2%	3.1%
COc1ccc(C(=O)COC(=O)CCN2C(=O)C3C4C=CC(C5CC45)C3C2=O)cc1 (stereo not drawn)	-10.5%	0.0	?	-7.6%	-6.5%
CC(C(O)C12CC3CC(CC(C3)C1)C2)N1CCCCC1 (stereo not drawn)	?	0.0	-6.2%	-2.2%	1.5%
O=C(NCc1ccccc1Cl)[C@H]1CCCN1C(=O)[C@H]1CCCN1C(=O)c1cccs1	-5.7%	-8.1	-14.9%	8.5%	20.9%
CCOc1ccc(C2NC(=O)c3sc(=S)n(-c4ccccc4)c3N2)cc1 (stereo not drawn)	?	18.6	-11.9%	-0.1%	2.9%
COc1ccc(NC(=O)C(c2ccccc2F)n2c(=O)c(-c3cc4ccccc4[nH]3)nc3ccccc32)cc1 (stereo not drawn)	13µM*	-9.6	16.4µM*	?	?
Cc1cc(N2CCN(C(C(=O)NC3CCCC3)c3ccc(-c4ccccc4)cc3)CC2)c2ccccc2n1 (stereo not drawn)	8.2µM*	4.4	7.31µM*	-17.0%	-26.6%
Cc1ccc(Cl)cc1N1CCN(C(=O)Cn2c(-c3cccs3)cc3cc(F)ccc32)CC1	-7.9%	.	-22.2%	.	.
CCOc1c([N+](=O)[O-])cc2c(C)c(C(=O)N3CCN(C)CC3)oc2c1OCC	16.4µM*	2.9	17.5%	5.0%	-17.4%
